# ABCB6 inh MLPCN: human ABCB6 transporter inhibition. Q9NP58. K562-ABCB6 porphyrin accumulation, flow cytometry, 1 h; stronger effect = lower value. fluorescence ratio to DMSO, % at 10 µM. actives 0.19% (n = 360,000). AID 602162;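 active = fluorescence ratio to DMSO below 75%, the collection mean minus 3 SD; inconclusive = too few cells collected in the well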;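 note: signal is porphyrin accumulated inside mitochondria; 100% equals median channel fluorescence of DMSO control wells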
# eIF4H inh: inhibitors of RNA binding by human eIF4H. inhibition, % at 35 µM. actives 0.94% (n = 290,000). eIF4H fluorescence polarization binding assay;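 note: calls also rest on retests at 20 µM and on dose response follow-up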
# AI-2 QS modul: modulators of Vibrio harveyi AI-2 quorum sensing system | activity change, % at 7.5 µM | actives 0.4% (n = 300,000) | AID 2094 | Vibrio harveyi JMH597 AI-2 luminescence/OD600 ratio, 9 h; stronger effect = lower value; strain lacks LuxN and CqsS sensors; 0 = neutral-control median; in the data active = activity change below about -75%, passing the limit was not always enough; inconclusive = no clear call, values can overlap the other calls;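 note: luminescence divided by OD600 gain over 9 h not by final OD600 alone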
# PHOSPHO1 block: blocks human PHOSPHO1 phosphatase activity; Q8TCT1; recombinant PHOSPHO1, absorbance phosphatase assay; inhibition, % at 13.3 µM; actives 1.1% (n = 290,000); in the data active = inhibition above about 60%
# PABP polyA inh: blocks human PABP binding to poly(A) RNA | fluorescence polarization | P11940 | calls only at 35 µM | AID 2014 | actives 1% (n = 290,000);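 note: calls also rest on retests at 20 µM and on dose response follow-up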
# Target sequence (P11940 whole entry, looked up): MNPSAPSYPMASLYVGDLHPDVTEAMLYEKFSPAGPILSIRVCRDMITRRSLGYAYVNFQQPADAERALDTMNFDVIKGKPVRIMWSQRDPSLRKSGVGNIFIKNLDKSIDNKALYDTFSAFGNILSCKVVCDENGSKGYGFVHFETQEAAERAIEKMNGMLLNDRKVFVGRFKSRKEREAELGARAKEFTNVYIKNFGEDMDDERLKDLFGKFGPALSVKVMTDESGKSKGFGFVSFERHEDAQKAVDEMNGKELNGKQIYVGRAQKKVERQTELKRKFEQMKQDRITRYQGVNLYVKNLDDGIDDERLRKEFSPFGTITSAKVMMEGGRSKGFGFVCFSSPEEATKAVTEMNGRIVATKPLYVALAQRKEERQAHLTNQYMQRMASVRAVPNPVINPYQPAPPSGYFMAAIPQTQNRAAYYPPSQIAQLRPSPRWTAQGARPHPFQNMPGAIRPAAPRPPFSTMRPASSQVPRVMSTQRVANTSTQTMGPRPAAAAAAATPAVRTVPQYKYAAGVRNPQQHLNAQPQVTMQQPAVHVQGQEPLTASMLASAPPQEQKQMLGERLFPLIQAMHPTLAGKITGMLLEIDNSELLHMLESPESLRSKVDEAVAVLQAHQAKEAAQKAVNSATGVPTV
# MLLE-PAM2 inh: blocks PAM2 peptide binding to the PABP1 MLLE domain | P11940 | GST-MLLE / FITC-PAM2 fluorescence polarization | inhibition, % at 20 µM | actives 0.36% (n = 360,000) | AID 588489; in the data active = inhibition above about 35%, passing the limit was not always enough;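 note: plate controls were DMSO wells with GST-MLLE for no effect and wells lacking GST-MLLE protein for full effect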
# Numbers without * were called inactive; i = inactive; u = inconclusive; x = no result given; + = active, no number. An excerpt weighted towards active compounds, which were near 2.6% of everything screened. Unless noted, the rule behind the calls is not given here.
SMILES,ABCB6 inh MLPCN,eIF4H inh,AI-2 QS modul,PHOSPHO1 block,PABP polyA inh,MLLE-PAM2 inh
CC(C)CCN1C(=O)c2ccc(C(=O)Nc3ccc(O)cc3C(=O)O)cc2C1=O,99,81*,22,39,+,2
CCN(CC)S(=O)(=O)c1cccc(-c2nnc(SCCOc3ccccc3)o2)c1,95,-3,5,1,i,-1
CC(C)N1CCC1(C)C(=O)Nc1cccc(C#N)c1 (stereo not given),97,x,x,x,x,10
O=C(CNc1ccc2ccccc2c1)N/N=C/c1ccc([N+](=O)[O-])o1,98,27,-92*,4,i,-3
COc1cc(C2Nc3cccc4cccc(c34)N2)cc(OC)c1O,101,86,x,0,i,17
CCCCn1nnnc1C(c1cc2ccccc2o1)N(C)CCc1ccccc1 (stereo not given),94,x,x,x,x,x
O=C(NCc1ccc(F)cc1)c1cc(C2CCCN(C(=O)c3ccc4ccccc4c3)C2)on1 (stereo not given),97,x,x,x,x,1
O=C(NNc1nc2ccccc2s1)c1ccc(F)cc1,98,-3,-77*,2,i,-99
O=C(CSc1nc2c(c(=O)[nH]1)CCC2)Nc1ccc(F)cc1,98,-3,4,5,i,-131
COC(=O)[C@@]1(C(C)C)N=C(c2cc(OC)c(OC)c(OC)c2)[C@]2(O1)C(=O)Nc1ccc(F)cc12,94,x,x,x,x,x
Cn1cc(C(=O)N/N=C/C(Br)=C\c2ccccc2)ccc1=O,111,57*,20,-22,+,-6
COc1ccccc1CNC(=O)C(=O)c1cn(CC(=O)N2CCCC2)c2ccccc12,98,2,-1,62*,i,4
COCCn1nnnc1CN(CCc1ccccc1)Cc1cc2ccc(C)cc2[nH]c1=O,89,-5,17,66*,i,4
Cc1ccccc1CSc1nnc(-c2ccncc2)o1,95,4,-37,30,i,-12
CCOC(=O)c1c(-c2ccccc2)csc1NC(=O)CSc1nncs1,100,-4,8,9,+,-2
Cc1ccc(C)c(NC(=O)CSc2ccc(-c3ccco3)nn2)c1,100,36,28,-66,i,19
Cn1c(SCC(=O)Nc2ccc3nc(SCC(=O)N4CCCC4)sc3c2)nnc1-c1ccc(N)cc1,104,82,x,67*,i,7
O=C1NN(c2ccc(Cl)c(Cl)c2)C(=O)/C1=C/c1cccc(OC(=O)c2cccs2)c1,x,82*,14,-24,+,x
COc1ccc(O)c(/C=N/c2sc(C)c(C)c2C#N)c1,92,37,26,-52,+,2
CCOC(=O)C1=CCN(S(=O)(=O)c2ccccc2Cl)C1c1ccc(C)cc1 (stereo not given),96,x,x,x,x,6
Cc1ccccc1-c1cnc(C(O)c2ccc(F)cc2C)[nH]1 (stereo not given),98,x,x,x,x,24
COc1nc(NCCc2ccc(OC)c(OC)c2)nc(Nc2ccccc2)n1,101,-3,33,62*,i,-9
Cc1ccc(S(=O)(=O)Nc2ccccc2C(=O)NCC2CCCO2)cc1 (stereo not given),x,2,-7,43,i,x
N#Cc1cn(Cc2ccccc2)c(=O)[nH]c1=O,101,5,19,26,i,10
C=CCn1c(-c2cc3cccc(OC)c3o2)n[nH]c1=S,98,u,25,28,+,-11
SMILES,ABCB6 inh MLPCN,eIF4H inh,AI-2 QS modul,PHOSPHO1 block,PABP polyA inh,MLLE-PAM2 inh
O=c1[nH]c2cc3c(cc2cc1CN(Cc1nnnn1CC1CCCO1)C1CCCCC1)OCO3 (stereo not given),95,24,8,-32,i,72
Cc1cc[n+](-c2nc3ccccc3nc2C(=C=[N-])C#N)cc1,96,70*,7,39,+,-13
CCn1c(C)cc(=S)c2ccccc21,100,0,31,24,i,40*
Cc1cc(C(F)(F)F)nn1CC(=O)NNC(=S)Nc1ccc(F)cc1,96,4,-4,86*,i,25
C[N+]1(CCOS(=O)C23CC4CC(CC(C4)C2)C3)CCOCC1 (stereo not given),98,x,20,81*,x,-138
Cc1nn(CCc2nc(-c3ccco3)cs2)c2[nH]c(=O)cc(C(F)(F)F)c12,97,45*,15,77*,+,28
N#Cc1nccnc1S(=O)(=O)c1cccs1,x,3,-132*,-6,i,x
COc1ccc(S(=O)(=O)Nc2nnc(C(C)(C)C)s2)cc1,91,4,8,98*,i,37
NC(=S)N=Nc1c(O)[nH]c2ccccc12,98,4,21,14,i,21
CC(=O)Oc1ccc(Cn2c(C)c(C(=O)NCCC#N)sc2=O)cc1,98,x,x,x,x,-12
COc1ccc(C(=O)NC(=S)Nc2nc(C)c(C(=O)N(C)C)s2)cc1,101,6,34,22,i,45*
COc1ccc([C@@H]2CC(=O)[C@@H]3CN(S(=O)(=O)c4ccc(Cl)cc4)[C@H](c4ccc(C)cc4)C[C@@H]3N2S(=O)(=O)c2ccccc2)cc1,96,x,x,x,x,-5
CCCNC(=O)C1(C)CCCN(Cc2ccc3c(c2)OCO3)C1 (stereo not given),105,x,x,x,x,0
COc1ccccc1CNC(=S)Nc1ccc(F)cc1,101,-2,17,29,i,-17
CCOCC(=O)Nc1nc2ccc(C)cc2s1,100,-3,-2,4,i,41*
O=C(Nc1ccc(Cl)cc1)C1Cc2c(-c3ccccc3Oc3ccccc3)ccnc2O1 (stereo not given),95,x,x,x,x,0
OCCNCCSc1nc(C2CCCCC2)n(-c2ccccc2Cl)n1,101,4.8*,8,15,i,1
O=[N+]([O-])c1cc2oc3c(c2c(C=NCc2ccncc2)c1O)CCCC3,102,102,x,-9,+,14
COc1ccc(-c2nc3c4ccccc4ccn3c2Cc2ccsc2)cc1OC,91,x,x,x,x,-4
O=c1oc(-c2ccccc2)nc2c1C1(CCCCC1)Cc1ccccc1-2,105,-7,19,15,i,-11
CC(C)CCn1c(SCc2ccc(Cl)cc2)nc2c1c(=O)[nH]c(=O)n2C,93,2,22,61*,i,36
O=C(/C=C/[C@H]1O[C@@H](n2ccc(=O)[nH]c2=O)[C@H](O)[C@@H]1O)N1CCN(CCc2ccccc2)CC1,110,x,x,x,x,8
CCOC(=O)c1cc(C)sc1/N=C/C1=C(O)CCCC1=O,93,55*,34,12,+,29
C1CN(c2nc3nonc3nc2N2CCOCC2)CCO1,x,-8,25,-16,i,x
CN1CCCCc2c1[nH]c1ccccc1c2=O,103,59*,25,24,+,15

# Screens deposited in PubChem BioAssay by several laboratories.
